Screening data from PubChem BioAssay.
SMN2 splice up: qHTS Assay for Enhancers of SMN2 Splice Variant Expression; HEK293 SMN2-luciferase splicing reporter, luminescence, 30-36 h; Potency, µM (titrated, usually from 46.1 µM), for the others: at the highest dose activity change, positive = activation, most hits filed as activators; hit rate 2.8% among 210,000; AID 1458, 2008; also: % of control where 0% means no effect; nearly all actives have a fitted effect of over 55% in size
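HEK293 cells carry an SMN2 minigene-luciferase reporter in which exon 7 inclusion puts luciferase in frame. Cells were seeded at 2000 cells/well, attached for 10-12 hours, then exposed to compounds for 30-36 hours at 37C before ONE-Glo luminescence.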
ELG1 DNA repair: qHTS screen for small molecules that inhibit ELG1-dependent DNA repair in human embryonic kidney (HEK293T) cells expressing luciferase-tagged ELG1; Potency, µM (titrated, usually from 46.1 µM), inactives show at the highest dose activity change, negative = inhibition, usual class: inhibitors; hit rate 2.3% among 330,000; HEK293T ELG1-luciferase reporter, luminescence, 16 h; DNA damage induced by 5-fluorouridine; also: % is scaled to controls: 0 for no effect and ±100 for the full control effect; nearly all actives have a fitted effect of over 55% in size
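DMSO vehicle served as the neutral condition. Each well held 2,000 cells given 5-fluorouridine plus compound; after 16 hr at 37 °C/5% CO2, ONE-Glo was added and luciferase measured 30 min later.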
FLuc modulator: qHTS profiling assay for firefly luciferase inhibitor/activator using purifed enzyme and Km concentrations of substrates (counterscreen for miR-21 project) | Potency, µM (doses to about 57.5 µM), for the others: top-dose activity change, negative = inhibition, hits mostly inhibitors | hit rate 6.9% among 360,000 | purified FLuc, Km substrates, luminescence inhibition | Luciferin 4-monooxygenase (Photinus pyralis), P08659;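 also: plate controls were vehicle for no effect and reference inhibitor for full effect; nearly all actives have a fitted effect of over 55% in size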
Target sequence (P08659 whole entry, looked up): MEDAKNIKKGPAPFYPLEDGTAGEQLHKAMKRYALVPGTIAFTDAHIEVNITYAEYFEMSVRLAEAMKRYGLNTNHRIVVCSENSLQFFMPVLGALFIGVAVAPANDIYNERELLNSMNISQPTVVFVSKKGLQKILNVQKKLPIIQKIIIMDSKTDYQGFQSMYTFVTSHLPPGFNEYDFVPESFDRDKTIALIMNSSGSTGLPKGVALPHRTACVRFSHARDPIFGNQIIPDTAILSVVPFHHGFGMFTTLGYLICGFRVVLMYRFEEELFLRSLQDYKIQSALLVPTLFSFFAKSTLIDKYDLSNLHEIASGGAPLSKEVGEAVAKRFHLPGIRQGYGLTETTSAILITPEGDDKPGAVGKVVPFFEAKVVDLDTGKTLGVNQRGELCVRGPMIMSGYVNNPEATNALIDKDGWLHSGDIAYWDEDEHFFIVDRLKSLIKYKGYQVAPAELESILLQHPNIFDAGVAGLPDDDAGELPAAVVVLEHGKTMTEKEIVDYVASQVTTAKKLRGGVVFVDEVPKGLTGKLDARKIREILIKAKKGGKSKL
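Purified P. pyralis luciferase, 10 nM final, with Km-level 10 uM D-luciferin and 10 uM ATP in 50 mM Tris acetate pH 7.5, 10 mM Mg acetate, 0.01% Tween-20, 0.05% BSA; 6-point qHTS titration about 60 µM downward; luminescence read.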
Rab9 promoter act: qHTS Assay for Rab9 Promoter Activators | Huh7 Rab9 promoter-luciferase reporter, luminescence, 24 h | Potency, µM (titrated, usually from 9.22 µM), inactives show at the top dose activation, negative = inhibition, usual class: activators | hit rate 2.8% among 320,000; also: % of control where 0% means no effect; nearly all actives have a fitted effect of over 60% in size
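Luminescence read-out: Huh7 cells stably expressing Rab9-luciferase, treated 24 h with compound at 37 °C, then lysed with luciferase reagent for 10 min at ambient before reading.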
NPC1 promoter act: qHTS Assay for NPC1 Promoter Activators; Potency, µM (highest dose often 9.22 µM), for inactives: at the highest dose activation, actives largely listed as activators; hit rate 2.4% among 320,000; Huh7 NPC1 promoter luciferase reporter, 24 h; AID 485313, 2010; also: % of control where 0% means no effect; nearly all actives have a fitted effect of over 60% in size
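Stably transfected Huh7 (NPC1 promoter→luciferase), 1500 cells/well in Opti-MEM + 10% FBS, 2 h settle, then compound 24 h at 37 °C. Luminescence after 10 min with Amplite reagent.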
ELG1 genotox: qHTS screen for small molecules that induce genotoxicity in human embryonic kidney (HEK293T) cells expressing luciferase-tagged ELG1; HEK293T ELG1-luciferase reporter, luminescence, 16 h; Potency, µM (titrated, usually from 46 µM), for inactives: at the highest dose activity change, positive = activation, actives largely listed as activators; hit rate 1.3% among 330,000; AID 504466, 2011; also: % of control where 0% means no effect; nearly all actives have a fitted effect of over 60% in size
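HEK293T cells expressing luciferase-tagged ELG1 were exposed to compound or DMSO vehicle for 16 hr at 37 °C and 5% CO2. Luciferase activity was then measured with ONE-Glo after 30 min at room temperature.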
Numbers without * were called inactive; ? = inconclusive; . = no result shown; [ ] = dose if it differs, or a comment. Most compounds without a hit are left out; they make up all but 9.3% or so of the library. Calls follow the shape of the dose curve; as a rule, active = well fitted curve in the direction sought with a large enough effect; inconclusive = small, poorly fitted or top-dose-only effect, or another doubt; inactive = no such curve, though single readings can be large; an effect the other way counts as inactive or inconclusive. Potency is read from the fitted curve at half-maximal effect.

SMILES	SMN2 splice up	ELG1 DNA repair	FLuc modulator	Rab9 promoter act	NPC1 promoter act	ELG1 genotox
CCCc1nc(SCc2cccnc2)c2c(=O)n(C)c(=O)n(C)c2n1	-11%	16µM*	1%	-1%	-6%	-7%
COc1ccc2c(c1)c(CC(=O)Nc1nnc(C3CC3)s1)c(C)n2C(=O)c1ccc(Cl)cc1	.	5.8µM*	-6%	-1%	-2%	-7%
COc1ccccc1NC(=O)c1cc2ccccc2o1	22µM*	?	6.7µM*	?	?	?
COc1ccc(C(=O)N2CCC[C@@]3(CCN(C(=O)Nc4cccc(C#N)c4)C3)C2)cc1	-30%	.	.	.	.	.
O=C(/C=C/c1ccccc1)NCCC1=CCCCC1	11µM*	?	9.5µM*	2.8µM*	?	?
COc1ccc2[nH]c(C(=O)N3CCCN(Cc4ccc(F)cc4)CC3)cc2c1	.	-13%	-1%	-24%	-11%	-4%
O=S(=O)(c1ccc2c(c1)OCCO2)N1CCN(c2nc3ccccc3s2)CC1	-26%	3%	1%	0%	-5%	-5%
Cc1cccc(-c2cc3nc(C)cc(C)n3n2)c1	.	?	6.7µM*	0.45µM*	0.4µM*	?
O=C(COC(=O)c1nc(Cl)c(Cl)c(Cl)c1Cl)c1ccc[nH]1	.	?	4%	0%	4%	?
COc1ccc(CCN2CC(C#N)=C3c4cc(OC)c(OC)cc4CCN3C2)cc1OC	-7%	21µM*	0%	-5%	-2%	-7%
Cc1ccc2cc(CCNC(=O)c3cccc([N+](=O)[O-])c3)c(=O)[nH]c2c1C	-35%	18µM*	-7%	-4%	1%	-6%
Nc1ccc(-c2nc3ccccc3[nH]2)cc1	4.5µM*	?	9.5µM*	0.45µM*	1.6µM*	2.9µM*
CCN(CC)S(=O)(=O)c1ccc(C(=O)N2CCN(CCN3C(=O)c4cccc5cccc(c45)C3=O)CC2)cc1	-11%	4%	1%	-8%	-6%	2%
Cc1ccsc1C=C1C(=O)c2ccccc2C1=O	9%	11%	1.3µM*	?	?	2%
COC(=O)c1ccc(C(NC(=O)OCc2ccccc2)/C(F)=C/[C@@H](C)C(=O)NCc2ccc(OC)c(OC)c2)cc1 (some centres not stated)	-91%	18µM*	-1%	-4%	-8%	2%
COc1ccc(C(=O)OCC(=O)c2cc(OC)ccc2OC)c(OC)c1	-7%	-16%	?	0%	2%	1%
COc1ccc(NC(=O)c2n[nH]c(=O)c3ccccc23)cc1S(=O)(=O)N1CCCCC1	-41%	23µM*	-1%	-8%	-4%	-1%
O=C(O)c1ccc(N2CCCCC2)cc1O	.	?	15µM*	1%	16%	6%
CC(=O)N1CCOc2ccc(S(=O)(=O)NCc3ccc(F)cc3)cc21	.	-9%	-2%	-6%	-1%	-3%[9.26 µM]
O=C(NCCc1ccccn1)c1ccc2nc(Cc3ccccc3F)oc2c1	.	?	11µM*	2µM*	2.8µM*	4.6µM*
O=C(O)/C=C\C(=O)Nc1ccc2c(c1)C(=O)c1cc(F)ccc1-2	-7%[9.22 µM]	.	.	.	.	.
Cc1nn(Cc2ccc(Cl)cc2Cl)c(C)c1NC(=O)CCl	-61%	15µM*	-2%	-39%	-19%	-12%
CCN(CC)CC(=O)Nc1nc(-c2ccc(Cl)cc2)cs1	-2%	0%	-19%	3%	19%	4%
Cc1cc(C)n2nc(-c3cccc(Br)c3)cc2n1	.	?	8.5µM*	?	?	?
Cc1ccc(-n2cc(CNC(C)Cn3cncn3)c(-c3ccc(F)cc3)n2)cc1 (configuration not stated)	-7%	?	17µM*	-4%	2%	0%
SMILES	SMN2 splice up	ELG1 DNA repair	FLuc modulator	Rab9 promoter act	NPC1 promoter act	ELG1 genotox
O=C(CN1C(=O)c2ccccc2C1=O)Nc1cc(C(=O)O)cc(C(=O)O)c1	.	9%	1%	3%	1%	-2%
CCc1ccc(NC(=O)CCCNC(=O)Cn2cnc3sc(C)c(C)c3c2=O)cc1	.	0%	-1%	-3%	2%	?
CC(C)c1ccc(NC(=O)C2CCCN(S(=O)(=O)c3cccc4cccnc34)C2)cc1 (configuration not stated)	-21%	.	2%	.	.	.
Fc1ccccc1Nc1nc(-c2ccncc2)nc2ccccc12	15%	2.6µM*	-1%	-1%	-1%	-6%
O=C(CN1C(=O)COc2ccc(S(=O)(=O)N3CCCCCC3)cc21)N1CCN(c2cccc(Cl)c2)CC1	-8%	.	3%	.	.	.
COc1ccc(-c2nc3cnc(N4CCOCC4)nc3n(CCC#N)c2=O)cc1	-7%	.	.	.	.	.
c1ccc(-c2csc(Nc3cccnc3)n2)cc1	.	?	11µM*	2.8µM*	?	?
Cc1ccc(NC(=O)c2ccc3ccccc3n2)cc1S(=O)(=O)N(C)C	22µM*	?	4.3µM*	2.8µM*	?	?
COc1ccccc1NC(=O)C1=C(C)Nc2nc3ccccc3n2C1c1ccccc1Cl (configuration not stated)	5%	.	-1%	.	.	.
Cc1ccc(/C=C/C(=O)NC(=S)Nc2ccc(S(=O)(=O)Nc3cc(C)on3)cc2)cc1	.	2%	9.5µM*	-1%	1%	-4%
Cc1cc(OCc2nc(-c3ccc(NC(=O)c4cccnc4)cc3)no2)ccc1Cl	-5%	4%	-3%	-11%	-1%	-4%
O=C(CCc1nnc(-c2ccc3c(c2)OCO3)o1)N1CCC(c2ccc(F)cc2)C1 (configuration not stated)	.	?	19µM*	?	14%	?
COc1ccc(-c2nc3ccccn3c2C=O)cc1	?	?	11µM*	3.2µM*	4µM*	?
Cc1ccc(NC(=O)c2cc3nc(C)cc(C)n3n2)cc1	11µM*	?	4.8µM*	0.89µM*	0.63µM*	1.5µM*
C/C(=N\Nc1nncc2ccccc12)c1ccc(C(C)(C)C)cc1	.	?	7.6µM*	18%[1.84 µM]	?	18%
O=C1CC(c2nc(-c3ccc(Cl)cc3)no2)CN1c1ccc2c(c1)OCCO2 (configuration not stated)	.	.	-12%	.	.	.
O=C(NC1=NCCS1)c1cc(-c2ccc(-c3ccccc3)cc2)nc2ccccc12	-7%[1.84 µM]	?	0.85µM*	1.8µM*	4µM*	13%
CCCCSc1ccc2nc(-c3ccc(C#N)cc3)cn2c1	?	?	4.8µM*	?	?	4%
Cc1cccc(N=Nc2c(O)[nH]c3ccc(Br)cc23)c1	.	?	15µM*	23%	?	?
Cn1c(SCc2nc3ccccc3c(=O)[nH]2)nc2ccccc21	14%	-1%	-28%	9%	9%	2%
CCOc1ccc(NC(=O)c2ccc3nccnc3c2)cc1	-26%	4%	17µM*	?	21%	?
